Records with an inconclusive call do not appear. Entries that show only a call come without a potency. Values without a mark were called inactive. The source made the active and inactive calls. The call rests on the fitted dose curve.
Assay: Nuclear factor erythroid 2-related factor 2/antioxidant responsive element (Nrf2/ARE) small molecule agonists: luciferase reporter gene qHTS assay in human keratinocytes (AID 1919969); further: nearly all actives have a fitted effect of over 35% in size
Potency means the concentration at half of the fitted maximal effect.

| SMILES | Potency | activity, positive = activation |
| --- | --- | --- |
| C1=CCCC1 | inactive |  |
| C=CCON/C(CCC)=C1\C(=O)CC(C)(C)C(C(=O)OC)=C1O | inactive |  |
| CC(CO)(CO)C(=O)O | inactive |  |
| CCCCCCCCCCCSCC(=O)O | inactive |  |
| O=C(/C=C/c1ccc(O)c(O)c1)O[C@@H]1C[C@](O)(C(=O)O)C[C@@H](O)[C@H]1O | inactive |  |
| C/C=C/C=C/COC(=O)C(C)C | 68.6 µM (active) |  |
| CCC=O | inactive |  |
| CC(=O)Nc1ccccc1C | inactive |  |
| ONc1ccccc1 | 60.5 µM (active) |  |
| Clc1nnc(Cl)c2ccccc12 | 6.08 µM (active) |  |
| CCC(C(=O)OCCN(CC)CC)c1ccccc1 (configuration not stated) | inactive |  |
| CC(CC(C#N)(c1ccccc1)C(C)C)N(C)C (configuration not stated) | inactive |  |
| CN1CCN(C2Cc3ccccc3Sc3ccc(Cl)cc32)CC1 (configuration not stated) | inactive |  |
| CN=C(NC#N)Nc1ccc(C2=NNC(=O)CC2C)cc1 (configuration not stated) | inactive |  |
| CNS(=O)(=O)CCc1ccc2[nH]cc(C3CCN(C)CC3)c2c1 | inactive |  |
| CCN(CC)C(C)CN1c2ccccc2Sc2ccccc21 (configuration not stated) | inactive |  |
| Cc1ccc2oc(CN(Cc3ccccc3)C(=O)Nc3c(F)cc(F)cc3F)c(-c3ccc(Cl)cc3)c2c1 | inactive |  |
| C/C=C(/C(=C/C)c1ccc(OC(C)=O)cc1)c1ccc(OC(C)=O)cc1 | inactive |  |
| OCCN1C[C@H](O)[C@@H](O)[C@H](O)[C@H]1CO | inactive |  |

| SMILES | Potency | activity, positive = activation |
| --- | --- | --- |
| C[C@H]1C[C@H]2[C@@H]3CCC4=CC(=O)C=C[C@]4(C)[C@H]3C(=O)C[C@]2(C)[C@@]1(O)C(=O)CO | inactive |  |
| NS(=O)(=O)c1cc2c(cc1C(F)(F)F)NCNS2(=O)=O | inactive |  |
| Cn1c(=O)c2c(ncn2CC(O)CO)n(C)c1=O (configuration not stated) | inactive |  |
| OCC(CO)n1cnc(-c2ccc(F)cc2)c1-c1ccnc(Oc2ccccc2)n1 | inactive |  |
| CN1C[C@H](C(=O)N[C@]2(C)O[C@@]3(O)[C@@H]4CCCN4C(=O)[C@H](Cc4ccccc4)N3C2=O)C[C@@H]2c3cccc4[nH]cc(c34)C[C@H]21 | inactive |  |
| CN(C)CC/C=C1/c2ccccc2COc2ccc(CC(=O)O)cc21 | inactive |  |
| C=C(C)C1CC=C(C)C(O)C1 (configuration not stated) | inactive |  |
| CCOC(=O)CC1(C)OCC(C)O1 (configuration not stated) | inactive |  |
| CCOC(=O)C(=O)CCCCCCl | inactive |  |
| CN(C)Cc1ccccc1 | inactive |  |
| CCCCCCCCSCc1cc(C)c(O)c(CSCCCCCCCC)c1 | 61.1 µM (active) |  |
| CCN(CC)CCOC(=O)C1(c2ccccc2)CCCC1 | inactive |  |
| CC(C)C[C@@H](N)C(=O)O |  | -3.08% [at 19 µM] |
| CN1CCN(CC(=O)N2c3ccccc3C(=O)Nc3cccnc32)CC1 |  | -1.98% [at 8.39 µM] |
| C/C=C/C(=O)OCC(C)C | inactive |  |
| COC(=O)[C@H]1[C@H]2C[C@@H]3c4[nH]c5cc(OC)ccc5c4CCN3C[C@H]2C[C@@H](OC(=O)COc2ccc(OC)cc2)[C@@H]1OC | inactive |  |
| O=C1Nc2cc(Cl)ccc2Oc2ccccc21 | inactive |  |
| CCCCCN(CCCCC)C(=O)C(CCC(=O)O)NC(=O)c1ccc(Cl)c(Cl)c1 (configuration not stated) | inactive |  |
